M1 ag parental: M1 agonist counterscreen hit in parental CHO-K1 cells. activation, % at 3 µM. Fluo-8 calcium fluorescence; scaled to maximal ATP response, vehicle zero. hit rate 0.48% among 360,000; in the data active means activation above about 15%;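 further: untransfected CHO-K1 host cells lacking M1 receptor as counterscreen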
M1 PAM: positive allosteric modulators of human M1 muscarinic receptor | activation, % at 3 µM | P11229 | AID 588819 | CHO-K1 hM1, Fluo-8 calcium fluorescence, ACh EC20; 0% = ACh EC20, 100% = maximal ACh | hit rate 0.088% among 360,000; in the data active means activation above about 19%, passing the limit was not always enough
Target sequence (P11229 whole entry, looked up): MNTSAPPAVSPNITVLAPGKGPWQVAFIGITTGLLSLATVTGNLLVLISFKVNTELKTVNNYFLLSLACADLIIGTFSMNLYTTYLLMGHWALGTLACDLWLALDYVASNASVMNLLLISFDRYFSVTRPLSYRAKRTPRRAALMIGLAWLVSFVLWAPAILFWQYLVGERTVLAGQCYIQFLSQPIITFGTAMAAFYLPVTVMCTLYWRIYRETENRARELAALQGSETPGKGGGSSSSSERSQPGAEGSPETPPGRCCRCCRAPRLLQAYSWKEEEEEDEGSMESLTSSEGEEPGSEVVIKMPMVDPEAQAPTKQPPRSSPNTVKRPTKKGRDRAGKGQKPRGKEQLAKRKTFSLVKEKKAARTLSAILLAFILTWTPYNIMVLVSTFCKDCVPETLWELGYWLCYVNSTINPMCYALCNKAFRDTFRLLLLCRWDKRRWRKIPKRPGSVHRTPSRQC
M1 ag: agonists of human M1 muscarinic receptor; activation, % at 3 µM; hit rate 0.33% among 360,000; CHO-K1 hM1, Fluo-8 calcium fluorescence, agonist mode; 0% DMSO, 100% acetylcholine EC100;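 active means activation above the run's mean compound activation plus 3 SD, cut at about 16% in these data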;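 further: peak over basal fluorescence ratio within a 140 s kinetic read after compound addition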
M1 antag: blocks human M1 muscarinic receptor; P11229; CHO-K1 hM1, Fluo-8 calcium fluorescence, ACh EC80 antagonist; inhibition, % at 3 µM; hit rate 1.3% among 360,000;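 active means percent inhibition above its own plate's cutoff, namely the mean of that plate's compound wells plus 3 SD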;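 further: peak over basal fluorescence ratio during 140 s after agonist addition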
CHO-K1 Ca antag: nonselective inhibitor or artifact in parental CHO-K1 cells; hit rate 0.6% among 360,000; ATP-induced calcium, Fluo-8 fluorescence; inhibition, % at 3 µM; AID 602250;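 active means inhibition above a per-plate cutoff, the plate's mean sample inhibition plus 3 SD, cut at about 24% in these data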
CHO-K1 Ca PAM: counter-screen for M1 PAMs: effect in parental CHO-K1 cells. ATP EC20, Fluo-8 calcium fluorescence; 0% at ATP EC20, 100% at ATP max. activation, % at 3 µM. hit rate 0.02% among 360,000. AID 602247;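 active means activation above the run cutoff, the mean activation of all test compounds plus 3 SD, cut at about 40% in these data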;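 further: peak over basal fluorescence ratio in a 140 s read after ATP addition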
Hits are given with their value; - = inactive. Rows were chosen to be rich in hits. Some 2.4% of all compounds tested hit in one or more screens of this group.

SMILES | M1 ag parental | M1 PAM | M1 ag | M1 antag | CHO-K1 Ca antag | CHO-K1 Ca PAM
COc1ccccc1C(=O)Nc1nnc(S(=O)(=O)N2CCN(c3ccc(F)cc3)CC2)s1 | - | - | - | - | - | -
COCCCN1CCN(C2Cc3ccccc3Sc3ccc(Cl)cc32)CC1 (stereo unspecified) | - | - | - | 47 | - | -
CC1CCN(S(=O)(=O)c2ccc(C(=O)N3CCOCC3)cc2)CC1 | - | - | - | - | - | -
CCN(CC)S(=O)(=O)c1ccc(N2CCN(c3ccccc3OC)CC2)c(N)c1 | - | - | - | 34.4 | - | -
CCn1ccnc1CNC(=O)c1ccc2oc(CCCc3ccccc3)nc2c1 | - | - | - | 32.8 | - | -
CCc1ccc2nc(N(CCCN(C)C)C(=O)c3ccc(S(=O)(=O)N4CCCC4)cc3)sc2c1 | - | - | - | 39 | - | -
CC1(C(=O)Nc2cnc3ccccc3c2)CCN1Cc1ccc2ccccc2c1 (stereo unspecified) | - | - | - | - | - | -
O=C(Nc1ccc2c(c1)OCCO2)C(c1cc2ccccc2o1)N1CCN(C/C=C/c2ccccc2)CC1 (stereo unspecified) | - | - | - | 36 | - | 46
Cc1cc(C)cc(NC(=O)c2ccc(CSc3nnnn3C)cc2)c1 | - | - | - | 27.9 | - | -
CC[C@H](C)Cc1cn([C@@H](CCCCNC(=O)OC(C)(C)C)C(=O)NCCCCCCCCCCC(=O)N2CCN(C(=O)OC(C)(C)C)CC2)nn1 | - | - | - | 48 | - | -
COC(=O)CCn1c(C)cc(C(=O)COc2ccccc2C(N)=O)c1C | 18 | - | - | - | - | -
COc1ccc(Cl)cc1NC(=O)CCCn1c(=O)c2cccn2c2cccnc21 | - | - | - | - | - | -
CCSc1nnc(NC(=O)c2ccc(Br)s2)s1 | - | - | - | - | - | -
CC(=O)Nc1ccc(NC(=O)CN(C)CC(=O)Nc2ccccc2Br)cc1 | - | - | - | 38 | - | -
CC1(c2ccc(OC(F)F)cc2)NC(=O)N(CC(=O)Nc2ccc(Cl)cc2F)C1=O (stereo unspecified) | - | - | 16.6 | - | - | -
COc1ccccc1C(=O)NC(=O)COC(=O)c1cccc(C)c1O | 15.1 | - | - | - | - | -
COc1ccc(N=Nc2nc3ccc(Br)cc3n2C)cc1 | 17.6 | - | 17.1 | - | - | -
CC[C@]12c3[nH]c4cc(-c5ccco5)ccc4c3CCN1C(=O)[C@@H](CC(=O)NCCCN(C)C)C[C@@H]2C(=O)N1CCN(C(=O)C2CC2)CC1 | - | - | - | 20.9 | - | -
O=C(CCC1CCCN(Cc2cccc3c2OCO3)C1)NCc1ccc(F)c(F)c1 (stereo unspecified) | - | - | - | 42.1 | - | -
COc1ccccc1C(=O)NC1CC2CCCC(C1)N2Cc1ccccc1 (stereo unspecified) | - | - | - | 39 | - | -
Cc1cc(C(=O)O)cc(S(=O)(=O)Nc2c(C)nn(C)c2C)c1C | - | - | - | - | - | -
O=Nc1c(O)[nH]c2ccc(Cl)c(Cl)c12 | - | - | - | - | - | -
CN(C)S(=O)(=O)c1ccc(C(=O)Nc2nc(-c3cc4ccccc4o3)cs2)cc1 | - | - | - | 23.9 | - | -
Fc1ccc(N2CCN(C3=Nc4cccc5cccc3c45)CC2)cc1 | - | - | - | 87.9 | - | -
COc1ccc2cc1Oc1ccc(cc1)C[C@H]1c3cc(c(OC)cc3CCN1C)Oc1c(OC)c(OC)cc3c1[C@H](C2)N(C)CC3 | - | - | - | 91 | - | -
SMILES | M1 ag parental | M1 PAM | M1 ag | M1 antag | CHO-K1 Ca antag | CHO-K1 Ca PAM
CCC(C)NC(C(=O)Nc1ccc(Cl)c([N+](=O)[O-])c1)c1ccccc1 (stereo unspecified) | - | - | - | - | - | -
CCOC(=O)N1CCC(NC(=O)c2cc(C(=O)Nc3ccc(OCC)cc3)ccc2CO)CC1 | - | - | - | - | - | -
CCOc1cc(/C=C2\SC(=S)N(Nc3ccccc3)C2=O)ccc1O | - | - | 29.1 | - | - | -
O=C(c1cc(C2CC2)nn1-c1ccccc1)N1CCN(c2ccccc2O)CC1 | - | - | - | - | - | -
C[C@H](CO)N1C[C@H](C)[C@H](CN(C)C(=O)Cc2ccncc2)Oc2ncc(Br)cc2C1=O | - | - | - | - | - | -
CCOC(=O)c1c(C)oc2c1c(CN1CCN(C(=O)OCC)CC1)c(O)c1ccccc12 | - | - | 17 | - | - | -

High-throughput results deposited in PubChem BioAssay by The Scripps Research Institute Molecular Screening Center.
